From PubChem
HT1080-NT tox = qHTS for induction of synthetic lethality in tumor cells producing 2HG: qHTS for the HT-1080-NT fibrosarcoma cell line; HT-1080-NT fibrosarcoma viability, CellTiter-Glo ATP luminescence, 48 h; Potency, µM (highest dose often 46.1 µM), actives largely listed as cytotoxic; actives 1.6% (n = 360,000); AID 686970, 2013;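 further: NT is the 2HG producing partner of a matched IDH1 knockdown line; nearly all actives have a fitted effect of over 55% in size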
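Read-out is CellTiter-Glo luminescence after 10 minutes at room temperature, following 48 hours' compound treatment of HT-1080-NT cells (750 cells/well, RPMI, 5% FBS, 37 degrees C).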
DT40 TDP1 no CPT = qHTS for Inhibitors of human tyrosyl-DNA phosphodiesterase 1 (TDP1): qHTS in cells in absence of CPT | AID 686978, 2013 | Potency, µM (top dose mostly 46.2 µM), usual class: inhibitors | DT40 Tdp1-/- hTDP1 cells, no CPT, ATP luminescence, 48 h | actives 15% (n = 420,000); further: nearly all actives have a fitted effect of over 55% in size
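A cellular qHTS used chicken DT40 cells lacking endogenous Tdp1 but carrying stably transfected human TDP1. Compounds were applied without camptothecin, and cell growth kinetics were judged by ATP-dependent luminescence after ≥48 hr.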
ALOX12 inh = Primary qHTS assay for inhibitors of human arachidonate 12S-lipoxygenase (ALOX12): Round 2 | Polyunsaturated fatty acid lipoxygenase ALOX12 (Homo sapiens), P18054 | purified 12hLO, xylenol orange hydroperoxide absorbance | Potency, µM (series often up to 108 µM), actives largely listed as inhibitors | actives 1.1% (n = 580,000)
Target sequence (P18054 whole entry, looked up): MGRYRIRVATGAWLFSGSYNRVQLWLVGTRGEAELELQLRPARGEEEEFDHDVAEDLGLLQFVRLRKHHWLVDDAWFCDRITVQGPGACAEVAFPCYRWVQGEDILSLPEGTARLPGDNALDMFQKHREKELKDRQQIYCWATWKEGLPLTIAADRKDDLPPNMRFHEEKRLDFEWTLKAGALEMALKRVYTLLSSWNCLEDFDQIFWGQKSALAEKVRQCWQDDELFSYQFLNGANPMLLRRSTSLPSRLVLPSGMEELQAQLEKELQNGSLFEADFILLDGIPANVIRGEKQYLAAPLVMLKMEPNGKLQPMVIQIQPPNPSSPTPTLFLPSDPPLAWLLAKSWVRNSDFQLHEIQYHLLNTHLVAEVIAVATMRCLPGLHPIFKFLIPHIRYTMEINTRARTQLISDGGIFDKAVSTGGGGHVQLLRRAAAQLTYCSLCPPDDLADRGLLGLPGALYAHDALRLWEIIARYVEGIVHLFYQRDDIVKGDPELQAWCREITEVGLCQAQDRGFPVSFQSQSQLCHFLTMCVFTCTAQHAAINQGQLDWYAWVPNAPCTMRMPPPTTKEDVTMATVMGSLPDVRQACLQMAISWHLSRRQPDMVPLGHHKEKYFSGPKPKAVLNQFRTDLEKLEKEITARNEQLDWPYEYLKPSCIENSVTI
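Purified human 12hLO at 150 nM in 25 mM Hepes, 0.01% Triton X-100, pH 7.0, preincubated 15 min at room temperature with compound. Reaction started with 40 uM arachidonic acid, 30 min at room temperature. Hydroperoxide measured by Fe-xylenol orange, 573/405 nm absorbance ratio.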
TDP1 cell CPT = qHTS for Inhibitors of human tyrosyl-DNA phosphodiesterase 1 (TDP1): qHTS in cells in presence of CPT | chicken DT40 Tdp1-/-;hTDP1 cells + 20 nM CPT, ATP luminescence, 48 h | Potency, µM (doses to about 46.2 µM), actives largely listed as inhibitors | actives 12% (n = 420,000); further: nearly all actives have a fitted effect of over 55% in size
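Chicken DT40 Tdp1-/- cells complemented with human TDP1, 400 cells/well, exposed to compounds plus 20 nM camptothecin for at least 48 h at 37 C; viability read as ATP content by CellTiter-Glo luminescence.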
IL-1B inflam inh = qHTS for Inhibitors of Inflammasome Signaling: IL-1-beta AlphaLISA Primary Screen; THP-1 LPS/ATP IL-1B secretion, AlphaLISA, 16 h; active compounds read low; activity change, % at 57.5 µM; actives 4.7% (n = 360,000); AID 743279, 2014; in the data active means activity change below about -50%; inconclusive means mostly about -30% to -49%
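Secreted IL-1B measured by AlphaLISA bead assay after 16 h compound exposure of THP-1 cells; compounds (final up to 57.5 uM) added 1 h before LPS (250 ng/mL) and ATP (1.25 mM) stimulation; lower signal means less secretion.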
HT1080 IDH1KD tx = qHTS for induction of synthetic lethality in tumor cells producing 2HG: qHTS for the HT-1080-IDH1KD cell line. HT-1080 IDH1 knockdown viability, ATP luminescence, 48 h. Potency, µM (titrated, usually from 46.1 µM), hits mostly cytotoxic. actives 2% (n = 360,000). AID 686971, 2013
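Cytotoxicity counter-line: IDH1KD HT-1080, 48 h, CellTiter-Glo. Curves classed by r2, magnitude and activity.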
Hits are given with their value; . = inactive; ? = inconclusive; / = no result shown; ! = a repeat was not active; [ ] = dose if it differs, or a comment. The sample as a whole holds a higher share of hits than the screen did. Unless noted, the call rests on the fitted dose curve; in most records, active means well fitted curve in the direction sought with a large enough effect; inconclusive means small, poorly fitted or top-dose-only effect, or another doubt; inactive means no such curve, though single readings can be large; an effect the other way counts as inactive or inconclusive.

SMILES	HT1080-NT tox	DT40 TDP1 no CPT	ALOX12 inh	TDP1 cell CPT	IL-1B inflam inh	HT1080 IDH1KD tx
Cn1c(=O)c2c(ncn2CCCC(=O)Nc2cccc(C(F)(F)F)c2)n(C)c1=O	/	/	.	/	/	/
CC1(C)C(=O)N(CCOc2ccccc2)[C@H]2CN(CC3CCOC3)C[C@H]2[S+]1(=O)[O-] (some centres not stated)	/	/	.	/	/	/
Cc1ccc2c(c1)[C@@H]1CN(C)CC[C@@H]1N2S(=O)(=O)c1ccc([N+](=O)[O-])cc1	.	.	?	?	.	.
COc1ccc(NC(=O)C2Cc3cccc(OC)c3O/C2=N\O)cc1 (configuration not stated)	.	?	.	?	.	.
O=c1[nH]c(Sc2ccc([N+](=O)[O-])cc2[N+](=O)[O-])nc2ccccc12	.	13µM	?	3.26µM	.	?
CC(C)(C)C1CCc2nc(NC(=O)Cc3ccccc3)sc2C1 (configuration not stated)	/	?	.	?	/	/
CC1=C(/C=C/C(C)=C/C=C/C(C)=C/C=C/C=C(C)/C=C/C=C(C)/C=C/C2=C(C)C(=O)CCC2(C)C)C(C)(C)CCC1=O	/	.	/	.	/	/
O=C(Nc1cccc(-c2cccc(Cl)c2)c1)C1CCN(Cc2nccs2)CC1	.	5.8µM	.	9.2µM	.	?
CCOC(=O)N1CCN(C(c2ccnc3ccccc23)c2nnnn2-c2ccc3c(c2)OCCO3)CC1 (configuration not stated)	?	16µM	.	?	.	?
Cc1ccccc1-n1c(=O)c2c3c(sc2n2cnnc12)CCCC3	/	16µM	?	15µM	/	/
COc1ccc(CC(=O)Nc2ccc(-c3cn4ccc(C)cc4n3)cc2)cc1	15µM	5.2µM	.	5.8µM	.	?
CC(C)c1cccc(C(C)C)c1NC(=O)CC1C=CCC1 (configuration not stated)	/	/	.	/	/	/
Cc1ccc(C)c(NC(=O)C(Sc2nnnn2C)c2ccccc2)c1 (configuration not stated)	/	/	.	/	/	/
O=C(COC(=O)c1ccc(Cl)cc1Cl)Nc1cccc(S(=O)(=O)NC2=NCCC2)c1	.	.	.	.	.	.
CCN(CC)CCOc1ccc(Cc2ccccc2)cc1	/	21.1µM!	?	23.7µM!	/	/
CCOc1ccc(-c2nnn(CC#N)n2)cc1OC	?	?	.	?	.	?
COc1cc(C(=O)Nc2nc(-c3cccs3)cs2)cc(OC)c1OC	?	13µM	.	23µM	-77	.
O=c1ccsc2ccc3ccccc3c12	/	/	.	/	/	/
CC(C)C[C@@H]1NC(=O)[C@H](CCCN)NC(=O)[C@H](C(C)C)NC(=O)[C@@H]2CCCN2C(=O)[C@@H](Cc2ccccc2)NC(=O)[C@H](CC(C)C)NC(=O)[C@H](CCCN)NC(=O)[C@H](C(C)C)NC(=O)[C@@H]2CCCN2C(=O)[C@@H](Cc2ccccc2)NC1=O	/	0.146µM	/	0.411µM	/	/
CCCNc1nc(NCc2ccccc2OC)c2cnn(C)c2n1	/	13µM	39.8µM	14.6µM	/	/
Cn1c(=O)n(C)c2cc(NC(=O)CSc3nnc(-c4ccccc4O)n3-c3ccccc3)ccc21	.	?	.	18µM	.	.
CCCN(C(=O)c1cc(S(=O)(=O)N2CCc3ccccc32)cn1C)c1ccc(OCC)cc1	/	20.6µM	.	?	/	/
CCCNC(=O)C(C)n1nc(C)c2c(C)n(-c3ccccc3)nc2c1=O (configuration not stated)	/	.	.	.	/	/
O=C(O)c1cc(O)c2c(c1)[C@H]([C@H]1c3cc(C(=O)O)cc(O)c3C(=O)c3c(O[C@@H]4O[C@H](CO)[C@@H](O)[C@H](O)[C@H]4O)cccc31)c1cccc(OC3O[C@H](CO)[C@@H](O)[C@H](O)[C@H]3O)c1C2=O (some centres not stated)	.	15µM	?	15µM	.	?
Cn1nccc1C(=O)N1CCCCCCNC(=O)[C@@H]2C[C@@H](c3nc(-c4cccnc4)no3)C[C@@H]21	/	/	.	/	/	/
SMILES	HT1080-NT tox	DT40 TDP1 no CPT	ALOX12 inh	TDP1 cell CPT	IL-1B inflam inh	HT1080 IDH1KD tx
CCOc1ccc(NC(=O)C2CCc3ncc(-c4ccsc4)n3C2)cc1 (configuration not stated)	/	/	.	/	/	/
N#Cc1ccccc1S(=O)(=O)N1CCN(c2cnccn2)CC1	.	.	.	.	.	.
CCCOC(=O)c1cccc(NC(=O)c2c(-c3ccccc3Cl)noc2C)c1	/	7.3µM	.	7.3µM	/	/
N#C/C(=C/C=C/c1ccccc1)C(=O)Nc1ccc(N2CCOCC2)cc1	/	/	.	/	/	/
Cc1ccc(CNC(=O)Cn2c(=O)c3c(ncn3C)n(C)c2=O)cc1F	/	/	.	/	/	/
CCN(c1ccccc1)S(=O)(=O)c1ccc(C(=O)N(C)CCc2ccc(OC)c(OC)c2)cc1	.	20.6µM	.	?	.	.
CC(=O)NCCn1c(SCc2ccccc2F)nc2ccccc2c1=O	.	21µM	.	16µM	.	.
Cc1cc(N2C(=O)C(O)=C(C(=O)c3ccc(C)o3)C2c2cccc(Cl)c2)no1 (configuration not stated)	.	?	45µM	?	.	?
CCc1ccc2c(CSc3nc(N)cc(N)n3)cc(=O)oc2c1	/	/	.	/	/	/
COC(=O)c1ccc(OS(=O)(=O)c2ccc(NC(C)=O)cc2)cc1	.	?	.	11.6µM	.	.
CCOC(=O)c1cc(-c2csc(Nc3c(C)cc(C)cc3C)n2)on1	?	.	20µM	.	.	?
Cc1nc([C@@H]2CN(C(=O)c3ccc(Cl)s3)C[C@H]2C(N)=O)n[nH]1	/	/	.	/	/	/
CSc1ncc(C(=O)Nc2ccc(Br)cn2)c(C)n1	.	?	.	16µM	.	.
CCOc1ccc2c(c1)sc(N)[n+]2Cc1cc(C)cc2cccnc12	6.51µM	1.03µM	?	1.03µM	-92.2	3.26µM
O=C(CN(c1ccccc1)S(=O)(=O)c1ccccc1)Nc1ccccc1C(=O)NCc1ccco1	.	16µM	.	?	.	.
COC(=O)C(Cc1ccc(OC(=O)c2ccccc2C)cc1)N1Cc2ccccc2C1=O (configuration not stated)	.	18µM	.	?	.	.
O=C(NCC1CCN(Cc2ccccc2Cl)CC1)c1cc2ccc3cccnc3c2[nH]1	/	16µM	.	?	/	/
CN(Cc1cccc(Cl)c1)C(=O)C1CSC2(C)CCC(=O)N12 (configuration not stated)	.	20.6µM	.	18.4µM	.	.
CC1CCC2(CC1)NC(=O)N(CC(=O)NC(C)C)C2=O (configuration not stated)	/	/	.	/	/	/
Cc1ccc(-c2cc(-c3ccc(F)cc3)n[nH]2)c(O)c1	25.9µM	?	.	?	-61.3	18.4µM
